These results are taken from PubChem BioAssay.

Values without a mark were called inactive. Calls of active or inactive are those of the source.

A short description of the assay: PSAC antagonists in infected red cells, primary screen, cell-based, P. falciparum Indochina, OD700, 1 h (AID 1154). To be noted: P. falciparum Indochina infected RBC osmotic lysis, higher = more signal, called active from +8 up or from −8 down.
Consider `COc1cc2c(cc1O)C(c1cccs1)N(Cc1cc3c(cc1Br)OCO3)CC2` (stereo not drawn), for which the z-score was 10.2 (active).

Take `CCC#CCN(Cc1ccccc1Br)[C@H](/C=C/C1CC1)[C@@H](O)Cc1ccccc1`: the z-score was -0.224. Next, `COC(=O)[C@@]1(Cc2ccccc2)[C@H]2c3cc(C(=O)N4CCCC4)n(CCc4ccccn4)c3C[C@H]2CN1C(=O)c1ccccc1`: 1.93; `CCCCC(CC)C(O)C1C=CC2C(=O)N(c3ccccc3)C(=O)C2N1Nc1ccccc1F` (stereo not drawn): 0.741; `[N-]=[N+]=Nc1ccccc1[C@@H]1OC(c2ccc(OCCCO)cc2)=N[C@]1(Cc1ccccc1)C(=O)N1CCCCC1`: 32.6 (active). Next, `CC1CC/C=C\[C@H]2OC34C=CCN(C(C)C)C(=O)[C@H]3N(CCO)C(=O)[C@@H]4C2C(=O)O1` (stereo partly drawn): 0.158; `CCOC(=O)C1=C[C@@H](C(C)(C)C)N(S(=O)(=O)c2ccc(C)cc2)[C@H]1c1cccc2ccccc12`: 0.564; `CC(C)[Si]1(C(C)C)OCc2cc(-c3ccc(-c4ccc(Cl)c(Cl)c4)o3)nc(-c3ccccc3)c21`: 1.01. In the case of `CCCCCCc1nc(Cc2cc(OC)c(OC)c(OC)c2)cc2c1[Si](C(C)C)(C(C)C)OC2` it was 0.88. For the compound `C=CC[C@@H](OC(=O)Nc1ccc(SC)cc1)c1ccc(O)c(F)c1`, the z-score was 24.1 (active). Next, `Cc1ccc(NN2C(C(O)c3c(F)cccc3Cl)C=CC3C(=O)N(C4CCCCC4)C(=O)C32)cc1` (stereo not drawn): 12.9 (active); `COc1ccc([Si](C)(C)[C@@H]2[C@@H](CC(=O)N(CCO)Cc3ccccc3)O[C@]3(C(=O)N(Cc4cccc(N5CCCCC5=O)c4)c4ccccc43)[C@H]2C)cc1`: 4.33. In the case of `NC(=O)[C@H]1[C@@H]2C(=O)O[C@@H](c3ccccc3)[C@@H](c3ccccc3)N2[C@@H](c2ccc(OCCO)cc2)[C@]12C(=O)Nc1ccc(C#CCCO)cc12` it was 6.95; in that of `COc1cc(C(O)C2C=CC3C(=O)N(C)C(=O)C3N2Nc2ccccc2)cc(OC)c1OC` (stereo not drawn), 1.28; in that of `C#Cc1cc2ccccc2oc1=O`, 3.02. In the case of `CC(=O)NCCCC[C@@H]1NC(=O)[C@@H]2C[C@H](C(=O)NCCCCCN)[C@H](c3cccc(OCCO)c3)N2C1=O`, the z-score is 2.03. For the compound `COc1ccc(CCNC(=O)[C@@]2(c3ccc([N+](=O)[O-])cc3)CC(=O)N(C3CCCCC3)[C@@H]2c2ccc(CO)cc2)cc1`, the z-score is 0.965.

In the case of `NCCCCCNC(=O)[C@@H]1C[C@@H]2C(=O)N[C@@H](CCCCN)C(=O)N2[C@@H]1c1ccc(O)cc1`, the z-score is 3.95. Next, `NCCCCCNC(=O)[C@H]1C[C@H]2C(=O)N3CCC[C@H]3C(=O)N2[C@H]1c1cccc(OCCO)c1`: 3.03; `COCCOC(=O)N1C(=O)[C@@]2(c3cc(C#CCCO)ccc31)[C@H](c1ccc(OCCO)cc1)N1[C@H](c3ccccc3)[C@H](c3ccccc3)OC(=O)[C@H]1[C@@H]2C(=O)Nc1nc2ccccc2s1`: 3.74. Next, `COC(=O)C1=CC(CCCO)=CC(c2cccs2)N(C)C=C1C(=O)OC` (stereo not drawn): 2.47. In the case of `COCCOC(=O)N1C(=O)[C@@]2(c3cc(C#CC4(O)CCCCCC4)ccc31)[C@H](c1ccc(O)cc1)N1[C@H](c3ccccc3)[C@H](c3ccccc3)OC(=O)[C@H]1[C@@H]2C(=O)N1CCN(c2ncccn2)CC1` it was 0.138; in that of `COc1ccc([Si](C)(C)[C@@H]2[C@@H](CCO)O[C@]3(C(=O)N(Cc4cccc(NC(=O)[C@H](C)O)c4)c4ccccc43)[C@H]2C)cc1`, 9.14 (active); in that of `Cc1ccc(S[C@]2(C(=O)O)CC(=O)N(C3CCCCC3)[C@@H]2c2ccc(CO)cc2I)cc1`, 9.32 (active).

In the case of `O=C1C[C@]2(c3ccc([N+](=O)[O-])cc3)C(=O)N(C3CC3)c3cc(CO)ccc3[C@H]2N1CC12CC3CC(CC(C3)C1)C2`, the z-score is 0.617. In the case of `COCCCNC(=O)[C@@]1(Sc2ccc(C)cc2)CC(=O)N(C2Cc3ccccc3C2)[C@@H]1c1ccc(CO)cc1`, the z-score is 1.86. Next, `O=C1OCCC=C[C@H]2OC34C=CCN(c5ccc6ccccc6c5)C(=O)[C@H]3N(CCCO)C(=O)[C@@H]4C12` (stereo partly drawn): 0.204. Take `COC(=O)[C@@]1(Cc2ccc(F)cc2)[C@H]2c3cc(C(=O)N(C)C)n(CCc4ccc(OC)c(Br)c4)c3C[C@H]2CN1C(=O)c1ccccc1`: the z-score was 1.89.
